Experimental data as given in PubChem BioAssay (EPA / NIEHS).
Calls of active or inactive are those of the source. How the source made its calls: active means hit-call score of the fitted dose curve at least 0.9, where 1 is the maximum; inactive means score below 0.9.

The molecules below were run on Secreted IgG (sIgG), gene 3500 (assay: BSK_BT_sIgG: BioMAP Diversity Plus: BT Assay for Secreted IgG (sIgG) Biomarker Activity (AID 2284226)). Settings: primary human B cells with PBMC.
In short: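 In this multiplexed co-culture system, ELISA quantifies sIgG 24 h post-treatment. Endpoint analysis uses positive fitting direction, DMSO negative control.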

| SMILES | outcome | AC50 |
| --- | --- | --- |
| CC(=O)/C=C/C1=C(C)CCCC1(C)C | inactive | – |
| c1ccc2c(c1)c1cccc3ccc4cccc2c4c31 | – | 20 µM (active) |
| CNC[C@H](O)c1cccc(O)c1 | inactive | – |
| CCCCCCCCCC=O | – | 20 µM (active) |
| CCCCC/C=C/C=C/C=O | – | 29 µM (active) |
| CC(C)c1ccc(C(C)C)cc1 | inactive | – |
| CCc1c(C)cc(N)c(CC)c1N | inactive | – |
| CC(=O)O[C@]1(C(C)=O)CC[C@H]2[C@@H]3C[C@H](C)C4=CC(=O)CC[C@]4(C)[C@H]3CC[C@@]21C | – | 14.4 µM (active) |
| C=C[Si](OCC)(OCC)OCC | inactive | – |
| Cc1ccc(O)c(C(C)(C)C)c1 | inactive | – |
| CC(C)Oc1ccccc1O | inactive | – |
| CN(CCOc1ccc(CC2SC(=O)NC2=O)cc1)c1ccccn1 (stereo not drawn) | inactive | – |
| O=C=NC1CCC(CC2CCC(N=C=O)CC2)CC1 (stereo not drawn) | – | 31 µM (active) |
| c1ccc2sc(SN(C3CCCCC3)C3CCCCC3)nc2c1 | inactive | – |
| O=C(O)C[C@H](O)C[C@H](O)/C=C/c1c(C2CC2)nc2ccccc2c1-c1ccc(F)cc1 | – | 0.122 µM (active) |
| Cc1ccc(Nc2ccc(O)c3c2C(=O)c2ccccc2C3=O)cc1 | inactive | – |
| COC(=O)c1ccc(C)cc1 | inactive | – |
| N#Cc1ccc(CC(=NNC(=O)Nc2ccc(OC(F)(F)F)cc2)c2cccc(C(F)(F)F)c2)cc1 | – | 9.95 µM (active) |
| O=[N+]([O-])c1cc(C(F)(F)F)ccc1Cl | inactive | – |

| SMILES | outcome | AC50 |
| --- | --- | --- |
| C=C(C)C(=O)O[C@H]1C[C@@H]2CC[C@@]1(C)C2(C)C | inactive | – |
| Nc1cc([N+](=O)[O-])ccc1Cl | inactive | – |
| C#C[C@]1(O)CC[C@H]2[C@@H]3CCC4=Cc5oncc5C[C@]4(C)[C@H]3CC[C@@]21C | – | 14.3 µM (active) |
| CCn1c2ccccc2c2cc(N)ccc21 | – | 15.4 µM (active) |
| CCCCCCCCCCCCCCCCCC(=O)OCC(CC)CCCC (stereo not drawn) | inactive | – |
| CCCCC(CC)COCCC#N (stereo not drawn) | inactive | – |
| CC(=O)Nc1ccccc1O | inactive | – |
| O=C(O)c1cn(-c2ccc(F)cc2)c2cc(N3CCNCC3)c(F)cc2c1=O | inactive | – |
| O=P(c1ccccc1)(c1ccccc1)c1ccccc1 | inactive | – |
| CCCCC(CC)COC(=O)/C=C\C(=O)OCC(CC)CCCC (stereo not drawn) | – | 7.47 µM (active) |
| O=C(O)c1cn(C2CC2)c2cc(N3CCNCC3)c(F)cc2c1=O | inactive | – |
| CC(C)(COC(=O)c1ccccc1)COC(=O)c1ccccc1 | – | 29.9 µM (active) |
| Cc1ccc2n[nH]nc2c1 | inactive | – |
| O=C1CCCCCCCCCCCCCCO1 | – | 23.4 µM (active) |
| CC1CCC(C(C)CS)CC1S (stereo not drawn) | inactive | – |
| CC1COc2ccccc2N1C(=O)C(Cl)Cl (stereo not drawn) | – | 20 µM (active) |
| CCCCCCCCC=O | inactive | – |
| O=C1OC2(c3cc(Br)c(O)c(Br)c3Oc3c2cc(Br)c(O)c3Br)c2c(Cl)c(Cl)c(Cl)c(Cl)c21 | inactive | – |
| BrC1CCC(Br)C(Br)CCC(Br)C(Br)CCC1Br (stereo not drawn) | – | 9.16 µM (active) |
